# Assay results: PubChem BioAssay
# For some assays here: Results with a measured potency or affinity are listed apart. Active and inactive are the calls of the source.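 Rule for the calls, unless noted: active = signal rise over 3 SD above mean of control wells given weak agonist, in both repeats and first screen; inactive = the rest.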
# What was measured:
# [1] = system: TRPC4 beta (transient receptor potential cation channel C4), mouse; assay: activators of mouse TRPC4 channel, confirmation, cell-based, Fluo4 calcium, HEK293 TRPC4beta/mu-opioid, duplicates, 10 µM (AID 2426;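 active = fluorescence ratio normalized to control raised more than 50% in primary screen plus both repeat runs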); conditions: Fluo4 calcium fluorescence, at 10 µM; active compounds read high
# [2] = system: transient receptor potential cation channel C4 beta (TRPC4), mouse; assay: activators of mouse TRPC4 channel, confirmation, cell-based, second round, Fluo4, HEK293 TRPC4beta/mu-opioid, 1 µM (AID 2461;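 active = primary screen active and over 50% activation in each of two duplicate runs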); conditions: Fluo4 calcium fluorescence, at 1 µM; active compounds read high
# [3] = system: TRPC4 (transient receptor potential cation channel C4 beta), mouse; assay: positive allosteric modulators of mouse TRPC4, confirmation, cell-based, second round, Fluo-4, HEK293 TRPC4beta/mu-opioid, 1 µM (AID 2554;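 active = primary screen hit whose fluorescence ratio, in both repeats, exceeds the weak agonist control mean by 3 SD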); conditions: DAMGO EC20, Fluo-4 calcium flux, at 1 µM; active compounds read high
# [4] = system: TRPC4 beta (transient receptor potential cation channel C4), mouse; assay: positive allosteric modulators of mouse TRPC4, confirmation, cell-based, Fluo-4, HEK293 TRPC4beta/mu-opioid (AID 2555;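 active = primary screen hit whose calcium fluorescence ratio, in both repeats, exceeds the weak agonist control mean by 3 SD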); conditions: DAMGO EC20, Fluo-4 calcium flux, at 10 µM; active compounds read high
# [5] = target: Short transient receptor potential channel 4 (Mus musculus) (UniProt Q9QUQ5); assay: inhibitors of mouse TRPC4 channel, confirmation, cell-based, Fluo4, HEK293 TRPC4beta/mu-opioid (AID 2636;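 active = calcium signal cut by more than 3 SD below the full-agonist control yet still positive, in both repeats and the earlier primary screen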); conditions: DAMGO, Fluo4 calcium flux, at 10 µM; active compounds read high
# Sequence of Short transient receptor potential channel 4 (Mus musculus) (Q9QUQ5 whole entry, looked up): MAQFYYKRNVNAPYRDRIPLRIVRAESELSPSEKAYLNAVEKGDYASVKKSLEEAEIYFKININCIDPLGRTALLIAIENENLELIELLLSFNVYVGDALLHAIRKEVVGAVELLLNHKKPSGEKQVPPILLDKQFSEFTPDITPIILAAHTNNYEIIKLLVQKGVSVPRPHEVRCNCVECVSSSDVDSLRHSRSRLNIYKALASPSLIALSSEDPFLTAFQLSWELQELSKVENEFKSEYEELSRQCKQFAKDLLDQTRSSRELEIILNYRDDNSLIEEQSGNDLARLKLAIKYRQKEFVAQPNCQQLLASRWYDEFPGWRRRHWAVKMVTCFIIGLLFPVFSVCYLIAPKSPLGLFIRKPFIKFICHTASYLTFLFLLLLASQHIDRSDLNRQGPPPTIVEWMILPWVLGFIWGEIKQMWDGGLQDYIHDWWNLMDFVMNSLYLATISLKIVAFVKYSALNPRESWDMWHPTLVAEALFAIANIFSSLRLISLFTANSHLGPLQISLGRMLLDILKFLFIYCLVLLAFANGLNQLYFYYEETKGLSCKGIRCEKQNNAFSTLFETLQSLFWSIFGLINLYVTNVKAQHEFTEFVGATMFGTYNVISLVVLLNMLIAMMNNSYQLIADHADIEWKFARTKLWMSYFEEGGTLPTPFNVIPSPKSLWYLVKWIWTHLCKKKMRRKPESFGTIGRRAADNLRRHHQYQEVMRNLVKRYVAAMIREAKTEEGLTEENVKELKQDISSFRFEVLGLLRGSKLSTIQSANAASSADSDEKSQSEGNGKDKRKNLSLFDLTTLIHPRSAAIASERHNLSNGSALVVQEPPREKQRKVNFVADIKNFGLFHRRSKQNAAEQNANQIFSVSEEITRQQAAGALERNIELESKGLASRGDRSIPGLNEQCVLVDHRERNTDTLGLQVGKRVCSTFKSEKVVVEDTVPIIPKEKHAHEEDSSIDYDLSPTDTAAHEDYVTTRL
# [6] = target: Short transient receptor potential channel 4 (Mus musculus) (UniProt Q9QUQ5); assay: inhibitors of mouse TRPC4 channel, confirmation, cell-based, second round, Fluo4, HEK293 TRPC4beta/mu-opioid, 1 µM (AID 2637;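 active = calcium signal ratio cut to more than 3 SD under the fully stimulated control mean yet still positive, in both repeats and the primary screen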;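 for inhibition: percent of integrated ratio relative to wells lacking test compound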); conditions: Fluo4 calcium flux, DAMGO, at 1 µM; active compounds read high
# [7] = target: Short transient receptor potential channel 4 (Mus musculus) (UniProt Q9QUQ5); assay: mouse TRPC4 channel activators, dose response, cell-based, HEK293 TRPC4/mu-opioid, Fluo-4 calcium (AID 434937;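 active = primary screen activator hit with a dose response curve and TRPC4 channel activation at any tested dose; inactive = no activation, no dose response, or not a primary hit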)
# [8] = target: Short transient receptor potential channel 4 (Mus musculus) (UniProt Q9QUQ5); assay: TRPC4 positive allosteric modulators, dose response, cell-based, HEK293 TRPC4/mu-opioid, Fluo-4 calcium, EC20 DAMGO (AID 434941;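 active = earlier screen potentiator hit that boosts the TRPC4 ion channel at some dose, with a dose response; inactive = no potentiation, no dose response, or not a prior hit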;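 note: calcium entry triggered by an EC20 dose of DAMGO at the co-expressed mu-opioid receptor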)
# [9] = target: Short transient receptor potential channel 6 (Mus musculus) (UniProt Q61143); assay: inhibition of mouse TRPC6 channel, confirmation, selectivity assay for TRPC4 inhibitor project, cell-based, HEK293, membrane potential dye, duplicate (AID 434948;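 active = active in primary screen and both duplicates, each dropping signal beyond three positive-control SD with fluorescence still positive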); conditions: HEK293 TRPC6, membrane potential dye fluorescence, at 10 µM, stimulated with maximal-effect acetylcholine; active compounds read high
# Sequence of Short transient receptor potential channel 6 (Mus musculus) (Q61143 whole entry, looked up): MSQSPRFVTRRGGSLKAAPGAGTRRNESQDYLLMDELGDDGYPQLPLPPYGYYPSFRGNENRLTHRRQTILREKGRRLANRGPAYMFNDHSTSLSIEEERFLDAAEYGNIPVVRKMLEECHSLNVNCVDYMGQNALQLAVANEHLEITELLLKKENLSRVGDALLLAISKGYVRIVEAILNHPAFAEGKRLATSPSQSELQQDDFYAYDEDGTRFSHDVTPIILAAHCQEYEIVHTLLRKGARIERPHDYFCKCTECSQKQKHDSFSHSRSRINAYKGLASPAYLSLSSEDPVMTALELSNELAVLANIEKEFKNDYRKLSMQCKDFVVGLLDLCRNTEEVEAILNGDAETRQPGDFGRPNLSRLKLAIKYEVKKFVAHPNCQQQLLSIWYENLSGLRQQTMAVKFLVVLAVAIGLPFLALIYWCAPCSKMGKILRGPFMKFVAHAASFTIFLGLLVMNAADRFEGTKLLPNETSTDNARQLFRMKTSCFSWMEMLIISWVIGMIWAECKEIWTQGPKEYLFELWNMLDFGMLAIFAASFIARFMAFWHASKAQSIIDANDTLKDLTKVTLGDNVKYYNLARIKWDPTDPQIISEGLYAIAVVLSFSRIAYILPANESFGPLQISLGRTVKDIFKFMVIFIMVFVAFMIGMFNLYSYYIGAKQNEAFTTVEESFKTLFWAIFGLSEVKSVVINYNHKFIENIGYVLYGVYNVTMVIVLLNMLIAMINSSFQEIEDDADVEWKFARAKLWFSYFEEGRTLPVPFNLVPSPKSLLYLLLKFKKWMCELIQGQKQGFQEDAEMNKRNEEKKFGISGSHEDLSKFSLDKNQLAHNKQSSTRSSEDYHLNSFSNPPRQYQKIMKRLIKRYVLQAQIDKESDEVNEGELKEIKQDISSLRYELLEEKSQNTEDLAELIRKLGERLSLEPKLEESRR
# [10] = target: Short transient receptor potential channel 6 (Mus musculus) (UniProt Q61143); assay: activation of mouse TRPC6 channel, confirmation, selectivity assay for TRPC4 activator project, cell-based, HEK293, membrane potential dye, duplicate (AID 434950;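 active = membrane potential signal rise above negative control mean plus 3 SD in both duplicates, also active in the earlier TRPC4 screen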); conditions: HEK293 TRPC6, membrane potential fluorescence, at 10 µM; active compounds read high
# [11] = target: Short transient receptor potential channel 6 (Mus musculus) (UniProt Q61143); assay: TRPC6 potentiation by TRPC4 potentiator hits, confirmation, selectivity assay for TRPC4 potentiator project, HEK293 cells, membrane potential dye, duplicate (AID 434952;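 active = compound raising the membrane signal above positive-control mean plus 3 SD in both repeats, and a primary screen hit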); conditions: HEK293 TRPC6, membrane potential dye fluorescence, at 10 µM, maximal acetylcholine added after compound; active compounds read high
# [12] = target: Short transient receptor potential channel 4 (Mus musculus) (UniProt Q9QUQ5); assay: calcium flux activators in TRPC4/5HT1a cells, counter-screen for TRPC4 activator project, cell-based, second counter screen, HEK293 TRPC4/5HT1a, Fluo-4 (AID 434977;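 active = calcium signal rise above buffer-control mean plus 5 SD in both duplicates, and also a hit in the primary screen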); conditions: Fluo-4 calcium flux, at 10 µM; active compounds read high
# [13] = calcium flux inhibitors in TRPC4/5HT1a cells, confirmation, counter-screen for TRPC4 inhibitor project, cell-based, second counter screen, HEK293 TRPC4/5HT1a, Fluo-4 (AID 434978;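 active = primary screen active whose calcium signal fell more than 3 SD beyond the full-serotonin control mean in both duplicate plates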;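 for outcome: serotonin given first at submaximal then at maximal dose after compound preincubation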); conditions: Fluo-4 calcium flux, at 10 µM, serotonin added to trigger calcium flux; active compounds read high
# [14] = system: TRPC4 (mouse), co-expressed with 5HT1a in HEK293; assay: calcium flux potentiators in TRPC4/5HT1a cells, confirmation, counter-screen for TRPC4 potentiator project, cell-based, second counter screen, HEK293 TRPC4/5HT1a, Fluo-4 (AID 434979); conditions: Fluo-4 calcium flux, at 10 µM, serotonin added at its EC20 dose; active compounds read high
# [15] = calcium flux activation in mu-opioid HEK293 cells, confirmation, counter-screen for TRPC4 activator project, cell-based, HEK293 mu-opioid receptor line (AID 449723;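 active = hit in primary screen, with calcium signal over 5 SD above buffer well mean in both duplicates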;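 note: counter screen cells carry the mu-opioid receptor alone and lack TRPC4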); conditions: Fluo-4 calcium fluorescence, at 10 µM; active compounds read high
# [16] = calcium flux enhancement in mu-opioid HEK293 cells, confirmation, counter-screen for TRPC4 allosteric potentiator project, cell-based, HEK293 mu-opioid receptor line (AID 449724;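 active = calcium signal rise more than 3 SD above the low-dose agonist control mean, in both duplicate plates and the primary screen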); conditions: Fluo-4 calcium flux, at 10 µM, compound added before EC20 DAMGO stimulus; active compounds read high
Compound,outcome [1],outcome [2],outcome [3],outcome [4],inhibition [5],inhibition [6],outcome [7],outcome [8],inhibition [9],outcome [10],outcome [11],outcome [12],inhibition [13],outcome [14],outcome [15],outcome [16],outcome [6],outcome [9],outcome [13]
CC1CCCN1CC#CC(O)(c1ccccc1)c1ccccc1 (stereo not drawn),inactive,inactive,inactive,inactive,79% (active),62% (active),inactive,inactive,13.5% (active),inactive,inactive,inactive,33.5% (active),inactive,inactive,inactive,,,
CCOc1cc(/C=C2\C(=N)N3N=CSC3=NC2=O)ccc1OS(=O)(=O)c1ccccc1,inactive,inactive,inactive,inactive,96% (active),,inactive,inactive,,inactive,inactive,inactive,16.2% (active),inactive,inactive,inactive,inactive,inactive,
NC(=O)c1nsc(C(=O)N(Cc2ccc(F)cc2)C(C(=O)NCC2CCCO2)c2ccc(O)cc2)c1N (stereo not drawn),inactive,inactive,inactive,inactive,77% (active),,inactive,inactive,,inactive,inactive,inactive,25.6% (active),inactive,inactive,inactive,inactive,inactive,
O=C1/C(=C/c2ccccc2Cl)SC(=S)N1CCCC(=O)N(CCO)c1ccccc1,inactive,inactive,inactive,inactive,83% (active),50% (active),inactive,inactive,,inactive,inactive,inactive,24.9% (active),inactive,inactive,inactive,,inactive,
CCCNCc1cc(Br)ccc1OCC(=O)NCCc1ccccc1,inactive,inactive,inactive,inactive,99% (active),52% (active),inactive,inactive,,inactive,inactive,inactive,,inactive,inactive,inactive,,inactive,inactive
Nc1c2c(nc3c1CCCC3)CCCC2 (tested in a mixture with another compound),inactive,inactive,inactive,inactive,94% (active),60% (active),inactive,inactive,,inactive,inactive,inactive,18.3% (active),inactive,inactive,inactive,,inactive,
COc1cc(/C=C2\SC(N3CCC(C)CC3)=NC2=O)ccc1O,inactive,inactive,inactive,inactive,91% (active),48% (active),inactive,inactive,,inactive,inactive,inactive,31.2% (active),inactive,inactive,inactive,,inactive,
CSc1nc(N2CCOCC2)c2c3c(sc2n1)CCCC3,inactive,inactive,inactive,inactive,75% (active),,inactive,inactive,,inactive,inactive,inactive,37.5% (active),inactive,inactive,inactive,inactive,inactive,
